# Data: PubChem BioAssay (EPA / NIEHS)
# “And” between values parts separate entries of the source, which are not always exact repeats. Equal entries are not always repeated. The source made the active and inactive calls. The calls were made as follows: active = hit-call score of the fitted dose curve at least 0.9, where 1 is the maximum; inactive = score below 0.9.
# Read-out: Interleukin-1 alpha (IL1a), IL1A (gene 3552)
# Test: BSK_LPS_IL1a: BioMAP Diversity Plus: LPS Assay for Interleukin-1 alpha (IL1a) Biomarker Activity (AID 2283080)
# Conditions: primary human HUVEC with PBMC; actives raise or lower the signal
# Protocol: BSK_LPS is a cell-based, multiplexed-readout assay that uses umbilical vein endothelium and peripheral blood mononuclear cells, a human vascular primary cell co-culture, with measurements taken at 24 hours after chemical dosing in a 96-well plate.BSK_LPS_IL1a is an assay component measured in the BSK_LPS assay. It measures IL-a antibody related to regulation of gene expression using ELISA technology.Data from the assay component BSK_LPS_IL1a was analyzed into 1 assay endpoint. This assay endpoint, BSK_LPS_IL1a, was analyzed with bidirectional fitting relative to DMSO as the negative control and baseline of activity. Using a type of binding reporter, gain or loss-of-signal activity can be used to understand changes in the signaling as they relate to the gene IL1A. Furthermore, this assay endpoint can be referred to as a primary readout, because this assay has produced multiple assay endpoints where this one serves a signaling function. To generalize the intended target to other relatable targets, this assay endpoint is annotated to the cytokine intended target family, where the subfamily is interleukins.
# The levels of cell surface (or secreted, indicated by the prefix "s") biomarker endpoints were measured by ELISA. Overt cytotoxicity to cells in confluent adherent cultures (all systems other than the BT system) was assessed by measuring total protein levels using sulforhodamine B (SRB) staining in parallel cultures at the time of biomarker measurements, indicated as SRB endpoints. For proliferation assays for adherent cell types, individual cell types are cultured at sub-confluence and relative cell numbers quantified by SRB staining at time points optimized for each system (48 h: 3C and CASM3C systems; 72 h: BT and HDF3CGF systems; 96 h: SAg system). SRB was performed by staining cells with 0.1% SRB after fixation with 10% TCA and reading wells at 560 nm.Viability and proliferation of PBMC (T cells) was quantified by Alamar Blue reduction for the SAg and BT systems. For PBMC viability (referred to as PBMC Cytotoxicity within the assay endpoint names), cells were plated (75,000/well in a 96-well plate) and then chemical samples added for 1 h before addition of activators, SEB and TSST-1 (20 ng/mL final concentration each). Cells were incubated for 90 h. Then, Alamar Blue (20 uL/well) (Invitrogen, Cat DAL1100) was added for 6 h, and the plates were read with a fluorescence microplate reader at 546/580 nm (excitation/emission). For PBMC proliferation, cells were plated and activated as above but incubated for only 16 h prior to addition of Alamar Blue. Plates were read after 6 h.
Compound,outcome,AC50
CCC(C)Nc1c([N+](=O)[O-])cc(C(C)(C)C)cc1[N+](=O)[O-] (stereo not given),inactive,
O=C(O)C(F)(F)C(F)(F)C(F)(F)C(F)(F)C(F)(F)C(F)(F)C(F)(F)F,inactive,
CNC(=O)CSP(=S)(OC)OC,inactive,
Oc1cc(Cl)ccc1Oc1ccc(Cl)cc1Cl,,14.3 µM (active) and 14.6 µM (active) and 29 µM (active)
O=C1c2ccccc2C(=O)N1SC(Cl)(Cl)Cl,inactive,
CNC(=O)Oc1ccccc1OC(C)C,inactive,
CCS(=O)(=O)c1cccnc1S(=O)(=O)NC(=O)Nc1nc(OC)cc(OC)n1,inactive,
ClC1C(Cl)C(Cl)C(Cl)C(Cl)C1Cl (stereo not given),inactive,
CC(C)N(C(=O)COc1nnc(C(F)(F)F)s1)c1ccc(F)cc1,inactive,
N#CN,inactive,
O=S(=O)(O)C(F)(F)C(F)(F)C(F)(F)C(F)(F)C(F)(F)C(F)(F)C(F)(F)C(F)(F)F,inactive,
CNC(=O)/C=C(\C)OP(=O)(OC)OC,inactive,
CC1(C)C(C=C(Cl)Cl)C1C(=O)OC(C#N)c1ccc(F)c(Oc2ccccc2)c1 (stereo not given),inactive,
Oc1ccc(Cl)cc1Cc1ccccc1,,31.8 µM (active) [middle of 6 runs]
COc1cc(OC)nc(NC(=O)NS(=O)(=O)c2cc(NC=O)ccc2C(=O)N(C)C)n1,inactive,
COC(=O)c1ccccc1S(=O)(=O)NC(=O)N(C)c1nc(C)nc(OC)n1,inactive,
CCOc1nc(NC)nc(NC(=O)NS(=O)(=O)c2ccccc2C(=O)OC)n1,inactive,
COP(=S)(OC)Oc1ccc([N+](=O)[O-])cc1,inactive,
O=C(NC(=O)c1c(F)cccc1F)Nc1ccc(OC(F)(F)C(F)OC(F)(F)F)c(Cl)c1 (stereo not given),inactive,
CCC(C)(C)C(=O)OC1=C(c2ccc(Cl)cc2Cl)C(=O)OC12CCCCC2,,36.5 µM (active)

Compound,outcome,AC50
CC1(c2ccc(Oc3ccccc3)cc2)OC(=O)N(Nc2ccccc2)C1=O (stereo not given),inactive,
CC(C)(C)C(O)C(Oc1ccc(Cl)cc1)n1cncn1 (stereo not given),inactive,
O=C(O)CCCOc1ccc(Cl)cc1Cl,inactive,
CC(C)OC(=O)Nc1cccc(Cl)c1,inactive,
O=C(O)COc1ccc(Cl)cc1Cl,inactive,
CN1CSC(=S)N(C)C1,,12.8 µM (active)
CCOC1Oc2ccc(OS(C)(=O)=O)cc2C1(C)C (stereo not given),inactive,
CCCN(CCC)c1c([N+](=O)[O-])cc(C(F)(F)F)cc1[N+](=O)[O-],inactive,
COC(=O)c1ccccc1CS(=O)(=O)NC(=O)Nc1nc(OC)cc(OC)n1,inactive,
CCc1ccc(C(=O)NN(C(=O)c2cc(C)cc(C)c2)C(C)(C)C)cc1,inactive,
COc1nn(CSP(=S)(OC)OC)c(=O)s1,inactive,
CCC(C)(NC(=O)c1cc(Cl)c(C)c(Cl)c1)C(=O)CCl (stereo not given),,15.9 µM (active)
C[C@H]1[C@H](c2ccc(Cl)cc2)SC(=O)N1C(=O)NC1CCCCC1,,26.4 µM (active)
Cc1[nH]c(=O)n(C(C)(C)C)c(=O)c1Cl,inactive,
COP(=S)(OC)Oc1ccc(SC)c(C)c1,inactive,
O=C(Nc1ccccc1)Nc1cnns1,inactive,
CCN(CC)C(=O)SCc1ccc(Cl)cc1,inactive,
N#Cc1c(Cl)c(Cl)c(Cl)c(C#N)c1Cl,,1.03 µM (active)
CC[C@H](C)[C@H]1O[C@]2(C=C[C@@H]1C)C[C@@H]1C[C@@H](C/C=C(\C)[C@@H](O[C@H]3C[C@H](OC)[C@@H](O[C@H]4C[C@H](OC)[C@@H](O)[C@H](C)O4)[C@H](C)O3)[C@@H](C)/C=C/C=C3\CO[C@@H]4[C@H](O)C(C)=C[C@@H](C(=O)O1)[C@]34O)O2 (tested in a mixture with another compound),,6.51 µM (active)
OCCOc1ccccc1,inactive,
